The record followed here is PubChem BioAssay.

The nature of assay [1]: antimalarial activity against Dd2 strain (AID 2302;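 active = growth inhibition above 50% at the single 2 µM test dose, taken to imply half-maximal potency below 2 µM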;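 note: 0% = DMSO untreated growth and 100% = chloroquine plus artemisinin killed control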). As to conditions: P. falciparum Dd2 in RBCs, LDH growth readout, 72 h; at 2 µM; active compounds read high.
Assay [2] can be described thus: HepG2 cytotoxicity, primary screen, cytotoxicity control for P. falciparum antimalarial project, cell-based, ATP luminescence (AID 2303;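 active = inhibition above 50%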;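 note: 0% = DMSO wells and 100% = digitonin-killed cells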). As to conditions: HepG2 viability, 24-48 h, at 10 µM, active compounds read high.
The target in assay [3] is L-lactate dehydrogenase (Plasmodium falciparum (isolate CDC / Honduras)) (UniProt Q27743). Kind of assay: PfLDH activity inhibition – cell lysate, 3D7 strain, counter-screen for P. falciparum growth inhibition project (AID 2304).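 Note: 0% = vehicle and 100% = reference inhibitor.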 The following applies: P. falciparum 3D7 crude extract, LDH APAD/NBT absorbance; at 2 µM; active compounds read high. (The purpose of a counterscreen is to sort out artefacts and off-target activity.)

Assay [4] is described as follows: inhibition of 3D7 malaria parasite growth – strain 3D7 (AID 2306).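 Note: 0% = DMSO wells and 100% = chloroquine plus artemisinin control wells.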 The following applies: P. falciparum 3D7 erythrocytic growth, LDH absorbance, 72 h; at 2 µM; active compounds read high.
For assay [5], the target named is Calcium-dependent protein kinase 1 (Plasmodium falciparum (isolate 3D7)) (UniProt P62344). Kind of assay: PfCDPK1 kinase inhibitors, biochemical, TCAMS library (AID 1159585; cut-off not given, nearly all actives have IC50 up to about 0.98 µM;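 note: inhibitors leave more ATP so luminescence rises with inhibition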). The following applies: recombinant PfCDPK1, Kinase-Glo ATP depletion luminescence. On the technique in general: In Kinase-Glo more light means more ATP remaining.
For assay [6], the target named is Plasmodium falciparum protein kinase 6 (PK6, PF3D7_1337100) (UniProt Q8IDW1). Nature of the assay: PfPK6 kinase inhibitors, biochemical, TCAMS library (AID 1159586). As to conditions: recombinant PfPK6, Kinase-Glo ATP depletion luminescence.
In assay [7] the target is Protein kinase 7 (PK7), Plasmodium falciparum 3D7 (PF3D7_0213400) (UniProt Q7YTF7). Kind of assay: inhibition of Plasmodium PK7 catalytic activity – biochemical, TCAMS antimalarial set, Kinase-Glo luminescence (AID 1159587). As to conditions: recombinant PfPK7, Kinase-Glo ATP depletion luminescence.
Assay [8] deals with Calcium-dependent protein kinase 4 (Plasmodium falciparum (isolate 3D7)) (UniProt Q8IBS5). Kind of assay: PfCDPK4 kinase inhibitors, biochemical, TCAMS library (AID 1159588; cut-off not given, nearly all actives have IC50 up to about 0.91 µM). The following applies: recombinant PfCDPK4, Kinase-Glo ATP depletion luminescence.

Unmarked numbers belong to inactive results. For some assays here: Potency and affinity values are given separately. Calls of active or inactive are those of the source. Unless noted, the rule behind the calls is not given here.

Chain of Calcium-dependent protein kinase 1 (Plasmodium falciparum (isolate 3D7)) (P62344 whole entry, looked up): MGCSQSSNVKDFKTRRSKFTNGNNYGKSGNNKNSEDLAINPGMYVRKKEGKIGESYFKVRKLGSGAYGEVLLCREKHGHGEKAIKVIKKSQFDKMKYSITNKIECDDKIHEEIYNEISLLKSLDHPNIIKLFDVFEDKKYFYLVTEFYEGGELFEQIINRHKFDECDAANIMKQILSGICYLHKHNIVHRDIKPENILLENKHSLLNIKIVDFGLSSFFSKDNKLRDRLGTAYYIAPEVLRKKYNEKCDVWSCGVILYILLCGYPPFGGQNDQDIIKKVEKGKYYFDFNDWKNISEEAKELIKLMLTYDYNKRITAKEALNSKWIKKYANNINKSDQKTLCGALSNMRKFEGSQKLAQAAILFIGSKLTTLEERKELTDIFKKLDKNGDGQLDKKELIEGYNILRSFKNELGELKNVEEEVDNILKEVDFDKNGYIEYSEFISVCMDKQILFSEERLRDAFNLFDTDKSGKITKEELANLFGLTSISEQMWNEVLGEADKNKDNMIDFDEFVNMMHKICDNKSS
Chain of Calcium-dependent protein kinase 4 (Plasmodium falciparum (isolate 3D7)) (Q8IBS5 whole entry, looked up): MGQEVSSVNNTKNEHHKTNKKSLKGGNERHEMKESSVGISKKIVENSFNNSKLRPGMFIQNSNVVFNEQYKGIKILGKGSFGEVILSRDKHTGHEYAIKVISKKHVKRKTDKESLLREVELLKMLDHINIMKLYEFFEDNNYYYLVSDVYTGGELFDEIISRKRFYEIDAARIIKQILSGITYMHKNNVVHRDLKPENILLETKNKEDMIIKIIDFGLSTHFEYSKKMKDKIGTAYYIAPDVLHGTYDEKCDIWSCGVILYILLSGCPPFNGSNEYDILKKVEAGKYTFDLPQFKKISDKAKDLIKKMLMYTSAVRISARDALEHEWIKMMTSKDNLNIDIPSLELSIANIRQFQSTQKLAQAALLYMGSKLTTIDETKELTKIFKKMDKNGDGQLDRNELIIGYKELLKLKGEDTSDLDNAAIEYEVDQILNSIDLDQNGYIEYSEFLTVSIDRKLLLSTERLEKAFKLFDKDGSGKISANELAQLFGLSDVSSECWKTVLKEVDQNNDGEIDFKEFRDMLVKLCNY
Chain of Protein kinase 7 (PK7), Plasmodium falciparum 3D7 (PF3D7_0213400) (Q7YTF7 1-343): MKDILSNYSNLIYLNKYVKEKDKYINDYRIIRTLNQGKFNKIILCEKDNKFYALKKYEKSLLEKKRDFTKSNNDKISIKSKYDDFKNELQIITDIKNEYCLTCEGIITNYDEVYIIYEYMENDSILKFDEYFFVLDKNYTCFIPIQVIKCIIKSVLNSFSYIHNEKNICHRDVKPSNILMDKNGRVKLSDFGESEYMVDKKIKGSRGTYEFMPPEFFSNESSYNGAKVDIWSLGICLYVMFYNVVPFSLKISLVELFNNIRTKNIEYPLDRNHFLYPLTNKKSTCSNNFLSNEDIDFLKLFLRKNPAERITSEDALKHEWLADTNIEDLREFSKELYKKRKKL
Chain of L-lactate dehydrogenase (Plasmodium falciparum (isolate CDC / Honduras)) (Q27743 whole entry, looked up): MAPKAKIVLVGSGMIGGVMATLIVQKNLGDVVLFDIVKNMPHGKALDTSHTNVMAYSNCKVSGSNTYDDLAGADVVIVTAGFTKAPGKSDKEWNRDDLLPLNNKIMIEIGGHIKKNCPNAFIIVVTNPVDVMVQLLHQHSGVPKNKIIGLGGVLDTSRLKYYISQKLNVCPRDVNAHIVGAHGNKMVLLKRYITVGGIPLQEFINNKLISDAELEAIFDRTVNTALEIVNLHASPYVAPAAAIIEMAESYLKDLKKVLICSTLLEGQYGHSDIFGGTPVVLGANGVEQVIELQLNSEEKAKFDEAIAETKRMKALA
Chain of Plasmodium falciparum protein kinase 6 (PK6, PF3D7_1337100) (Q8IDW1 1-305): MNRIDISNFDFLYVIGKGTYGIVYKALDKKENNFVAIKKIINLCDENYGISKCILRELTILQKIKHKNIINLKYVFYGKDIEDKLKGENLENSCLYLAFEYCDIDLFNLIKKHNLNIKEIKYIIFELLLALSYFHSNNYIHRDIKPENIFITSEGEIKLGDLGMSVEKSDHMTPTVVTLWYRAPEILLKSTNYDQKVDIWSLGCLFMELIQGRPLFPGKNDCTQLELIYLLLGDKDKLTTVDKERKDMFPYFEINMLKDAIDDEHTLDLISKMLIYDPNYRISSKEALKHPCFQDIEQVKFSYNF

The term inhibition denotes the relative decrease from the control value, in per cent. With `Cc1cc2cc(-c3ccc(CN)cc3)ccc2nc1N`, the growth inhibition in assay [1] is 8%; in assay [4], 92% (active). The inhibition in assay [2] was 18%; in assay [3], 4%. Moreover, the result in assay [5], in assay [6], in assay [7] and in assay [8] was inactive.

As for `COc1ccc(C(=O)Nc2ccc(Nc3nc(C)cc(N(C)C)n3)cc2)c(OC)c1`, the figures for the growth inhibition in assay [1] and in assay [4] were 72% (active) and 100% (active), respectively. Moreover, the inhibition in assay [2] was 34%; in assay [3] it was 0%. The outcome in assay [5], in assay [6], in assay [7] and in assay [8] was inactive.

Turning to `COCCCn1c(=N)c(C(=O)NCCc2ccc(OC)cc2)cc2c(=O)n3cccc(C)c3nc21`, the figures for the growth inhibition in assay [1] and in assay [4] were 33% and 95% (active), respectively. For the same molecule, the figures for the inhibition in assay [2] and in assay [3] were 18% and -1%, respectively. Further, the result in assay [5], in assay [6], in assay [7] and in assay [8] was inactive.

`OCCOCn1cnc2cnc(N[C@H]3OC[C@H](O)[C@@H](O)[C@@H]3O)nc21`: the growth inhibition in assay [1] is -2%; in assay [4], 82% (active). Also, the results for the inhibition in assay [2] and in assay [3] were 42% and 0%, respectively. For the same molecule, the outcome in assay [5], in assay [6], in assay [7] and in assay [8] was inactive.

For `CC(C)CNCc1ccc(-c2cccc(CNc3ccc4ncccc4c3)c2)cc1`, the growth inhibition was 31% in assay [1] and 96% (active) in assay [4]. Further, the inhibition in assay [2] was 29%; in assay [3] it was -2%. Further, the result in assay [5], in assay [6], in assay [7] and in assay [8] was inactive.

In the case of `Cc1cccc2[nH]c(-c3cccc(-c4cccc(NC(=O)Nc5ccc(Cl)c(Cl)c5)c4)c3)nc12`, the growth inhibition was 96% (active) in assay [1] and 101% (active) in assay [4]. Also, the inhibition in assay [2] was 24%; in assay [3] it was 1%. Moreover, the result in assay [5], in assay [6], in assay [7] and in assay [8] was inactive.

With `COc1ccc2nccc([C@@H](O)CN3CCC(NCCOc4ccc(F)cc4[N+](=O)[O-])CC3)c2c1`, the growth inhibition in assay [1] was 92% (active); in assay [4], 99% (active). In addition, the inhibition in assay [2] was 8%; in assay [3] it was -1%. Further, the outcome in assay [5], in assay [6], in assay [7] and in assay [8] was inactive.

Consider `CCCCC(=O)Nc1cc(=O)[nH]c2nc(-c3ccc(Cl)cc3)nn12`, for which the growth inhibition in assay [1] is 77% (active); in assay [4], 89% (active). Also, the inhibition in assay [2] is 1%; in assay [3], 0%. Moreover, the outcome in assay [5], in assay [6], in assay [7] and in assay [8] was inactive.

Regarding `Cc1ccccc1OCCCON1C(N)=NC(N)=NC1(C)C`, the growth inhibition is 97% (active) in assay [1] and 95% (active) in assay [4]. The results for the inhibition in assay [2] and in assay [3] were 66% (active) and 4%, respectively. For the same molecule, the result in assay [5], in assay [6], in assay [7] and in assay [8] was inactive.

As to `COc1cc(C(=O)N2CCOC(CCN3CCC(Cc4ccc(F)cc4)CC3)(c3ccc(Cl)c(Cl)c3)C2)cc(OC)c1OC` (configuration not stated), the growth inhibition in assay [1] is 58% (active); in assay [4], 88% (active). In addition, the inhibition in assay [2] is 44%; in assay [3] it was -5%. In addition, the outcome in assay [5], in assay [6], in assay [7] and in assay [8] was inactive.

As to `CC(C)C[C@H](Nc1ccc(C#N)c2ccccc12)C(=O)NC(C)(C)C12CC3CC(CC(C3)C1)C2`, the growth inhibition in assay [1] was 30%; in assay [4] it was 96% (active). Moreover, the inhibition was 19% in assay [2] and -1% in assay [3]. Also, the outcome in assay [5], in assay [6], in assay [7] and in assay [8] was inactive.

Regarding `COc1c(C2CCN(CCCCNC(=O)c3ccc(-c4ccc(NC(=O)C(F)(F)F)cc4)cc3)CC2)ccc2c1CCCC2`, the growth inhibition in assay [1] was 33%; in assay [4], 86% (active). For the same molecule, the inhibition was 95% (active) in assay [2] and 8% in assay [3]. Besides, the result in assay [5], in assay [6], in assay [7] and in assay [8] was inactive.

On to `O=C(Nc1ccc([N+](=O)[O-])cc1)Nc1nc2ccc(Cl)cc2s1`, for which the values for the growth inhibition in assay [1] and in assay [4] were 33% and 92% (active), respectively. In addition, the inhibition in assay [2] was 63% (active); in assay [3] it was 2%. Besides, the outcome in assay [5], in assay [6], in assay [7] and in assay [8] was inactive.

In the case of `COc1ccc(OC)c(NC(=O)CSc2nc(-c3ccccc3Cl)ns2)c1`, the growth inhibition was 32% in assay [1] and 95% (active) in assay [4]. In addition, the inhibition was -8% in assay [2] and -1% in assay [3]. Also, the result in assay [5], in assay [6], in assay [7] and in assay [8] was inactive.

Regarding `COc1cc2nc(NCC3CCN(C(=O)c4ccc(-c5ccc(C(=O)N(C)C)cc5C)cc4)CC3)nc(N)c2cc1OC`, the results for the growth inhibition in assay [1] and in assay [4] were 34% and 101% (active), respectively. Further, the values for the inhibition in assay [2] and in assay [3] were 2% and 1%, respectively. The result in assay [5], in assay [6], in assay [7] and in assay [8] was inactive.

Consider `CC1(C)N=C(N)N=C(N)N1OCCCOc1ccc(N)cc1`, for which the growth inhibition in assay [1] is 95% (active); in assay [4] it was 96% (active). The inhibition was 66% (active) in assay [2] and 1% in assay [3]. Moreover, the outcome in assay [5], in assay [6], in assay [7] and in assay [8] was inactive.

In the case of `CC(C)Sc1ccc(Cl)cc1CON1C(N)=NC(N)=NC1(C)C`, the values for the growth inhibition in assay [1] and in assay [4] were 90% (active) and 93% (active), respectively. Besides, the inhibition in assay [2] was 66% (active); in assay [3], 6%. For the same molecule, the result in assay [5], in assay [6], in assay [7] and in assay [8] was inactive.

For `Cc1cccc2[nH]c(-c3ccc(-c4cccc(CN5CCN(c6ccc(C#N)cn6)CC5)c4)s3)nc12`, the growth inhibition is 8% in assay [1] and 85% (active) in assay [4]. Further, the inhibition in assay [2] was 37%; in assay [3], 2%. Moreover, the outcome in assay [5], in assay [6], in assay [7] and in assay [8] was inactive.

`Fc1ccc2nc(-c3cccc(-c4ccc(CN5CCN(c6ccncc6)CC5)cc4)c3)[nH]c2c1`: the growth inhibition in assay [1] was 67% (active); in assay [4] it was 100% (active). Also, the results for the inhibition in assay [2] and in assay [3] were 39% and 0%, respectively. The outcome in assay [5], in assay [6], in assay [7] and in assay [8] was inactive.
